From PubChem BioAssay (Tox21) come the findings set out here.

Results filed as inconclusive are left out. Unmarked numbers belong to inactive results. Calls of active or inactive are those of the source. Calls follow the shape of the dose curve; as a rule, active = well fitted activation curve with a large enough effect in the repeat runs; inconclusive = weak or mixed curves; inactive = flat fitted curve, though single readings scatter.
% is scaled to controls: 0 for no effect and ±100 for the full control effect; potency is read from the fitted curve at half-maximal effect.

The assay can be described thus: A CellTox Green Cytotoxicity Assay to monitor cytotoxicity in HEK293 cells - 8 hour (AID 1224884). Also: nearly all actives have a fitted effect of over 35% in size. The settings on record: CellTox Green fluorescence; series mostly up to 76.8 µM; cytotoxicity increase: at the top concentration. The gist of the method: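 Each value comes from one timepoint of a single continuous run in which HEK293 cells with CellTox Green were exposed to compound for up to 40 h at 37 C, dye fluorescence rising with cell death.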
In the case of `NC(=O)NS(=O)(=O)c1ccc(N)cc1`, the “cytotoxicity increase” value was -12.4% [at 35.3 µM].
Still for that read-out and setting: under `C[C@@H]1C[C@H]2[C@@H]3CCC4=CC(=O)C=C[C@]4(C)[C@@]3(Cl)[C@@H](O)C[C@]2(C)[C@@]1(OC(=O)c1ccco1)C(=O)CCl` stands -12.1% [at 35.3 µM].
For the compound `O=C(N/N=C/c1ccccc1O)c1ccncc1`, the “cytotoxicity increase” value is -1.84% [at 35.3 µM].
On the same count and under the same terms, under `O=C(Nc1cccc([N+](=O)[O-])c1)c1cc2ccccc2cc1O` stands -2.02%.
Same read-out and setting: the figure for `C/C(=C(/OCCOc1ccc(Cl)cc1)c1ccc(Cl)cc1Cl)n1ccnc1` is -8.87% [at 35.3 µM]; for `CN(C)c1ccc(C2(c3ccc(N(C)C)cc3)OC(=O)c3cc(N(C)C)ccc32)cc1` it is 6.44%; for `Cn1cc(C(=O)[C@@H]2CCc3nc[nH]c3C2)c2ccccc21` it is -0.271% [at 35.3 µM].
For `Clc1ccc(C(Cn2ccnc2)OCc2ccc(Sc3ccccc3)cc2)c(Cl)c1` (stereo unspecified), the “cytotoxicity increase” value is 5.4% [at 35.3 µM].
Same read-out and setting: under `NNc1nc(-c2ccc([N+](=O)[O-])cc2)cs1` stands -13.8%; under `CCCCCOC(=O)CCCC`, 12%.
The same measure, in the same setting: the figure for `CC1=C(C(=O)OC(C)C)C(c2cccc([N+](=O)[O-])c2)C(C(=O)OC2CN(C(c3ccccc3)c3ccccc3)C2)=C(N)N1` (stereo unspecified) is 1.46% [at 35.3 µM].
Same read-out and setting: the figure for `CCC(N)(CO)CO` is -3.76%.
With `Cc1cccc(S(=O)(=O)O)c1C`, the “cytotoxicity increase” value is -10.8%.
Regarding `CCCC1O[C@@H]2C[C@H]3[C@@H]4CCC5=CC(=O)C=C[C@]5(C)[C@H]4[C@@H](O)C[C@]3(C)[C@]2(C(=O)CO)O1` (stereo partly specified), the Potency result is “inactive”.
With `Nc1ccccc1O`, the “cytotoxicity increase” value is -1.83%.
As to `C=CC(=O)OCC(CO)(COC(=O)C=C)COC(=O)C=C`, the Potency entry was “inactive”.
As for `O=C(NOCC1CC1)c1ccc(F)c(F)c1Nc1ccc(I)cc1Cl`, the “cytotoxicity increase” value was 1.31% [at 35.3 µM].
As for `Cc1ccc2oc(CN(Cc3ccccc3)C(=O)Nc3c(F)cc(F)cc3F)c(-c3ccc(Cl)cc3)c2c1`, the “cytotoxicity increase” value was 0.428%.
Still for that read-out and setting: the figure for `Cc1cc(C2CCCCC2)n(O)c(=O)c1` is -12.4% [at 35.3 µM].
For `O=C(O)c1c(Cl)cccc1Cl`, the “cytotoxicity increase” value is 0.171%.
As for `CN(C/C=C/C#CC(C)(C)C)Cc1cccc2ccccc12`, the “cytotoxicity increase” value was 31.2% [at 35.3 µM].
In the case of `Clc1ccc2n[nH]nc2c1`, the “cytotoxicity increase” value is -0.262%.
Still for that read-out and setting: the figure for `CC(=O)OCC(C)OC(C)=O` (stereo unspecified) is -12.8%; for `CCN(C(=O)N(CC)c1ccccc1)c1ccccc1` it is 4.79%; for `C1CCCC1` it is 1.54%.
On the same count and under the same terms, the figure for `Nc1ccc2cc(S(=O)(=O)O)cc(O)c2c1N=Nc1ccccc1C(F)(F)F` is -23.1%.
With `CSc1cnc(C)cn1`, the Potency was 63.3 µM (active).
Turning to `CCN1/C(=C/C=C/c2sc3ccccc3[n+]2CC)Sc2ccccc21`, the cytotoxicity increase is -9.76% [at 15.8 µM].
On the same count and under the same terms, the figure for `CSc1ccc(/C=C2/C(C)=C(CC(=O)O)c3cc(F)ccc32)cc1` is 4.18% [at 35.3 µM]; for `CCN(CCC#N)c1ccc(N=Nc2c(Cl)cc([N+](=O)[O-])cc2Cl)cc1` it is -16.8%; for `Cc1ccc(-n2nc(C(C)(C)C)cc2NC(=O)Nc2ccc(OCCN3CCOCC3)c3ccccc23)cc1` it is -3.24% [at 35.3 µM].
On the same count and under the same terms, under `CCOC(=O)/C=C(C)/C=C/C=C(C)/C=C/c1c(C)cc(OC)c(C)c1C` stands 9.81% [at 35.3 µM]; under `Cc1onc(-c2c(Cl)cccc2Cl)c1C(=O)N[C@@H]1C(=O)N2[C@@H]1SC(C)(C)[C@@H]2C(=O)O`, -0.146% [at 35.3 µM]; under `CCN(Cc1cccnc1)C(=O)c1cccc(Cl)c1[C@]1(C)C(=O)N(Cc2ccc(OC)cc2OC)c2ccc(Cl)cc21`, 10.7%.
On the same count and under the same terms, under `CC(C)(C)C(=O)OCOC(=O)[C@@H]1N2C(=O)[C@@H](NC(=O)[C@H](N)c3ccccc3)[C@H]2SC1(C)C` stands 0.552% [at 35.3 µM].
Consider `CCOC(=O)O[C@H](C)OC(=O)c1ccc2c(c1)cc(C(=O)NC1CCN(C(C)C)CC1)n2Cc1cc(-c2ccc(Cl)s2)on1`, for which the Potency was 51.3 µM (active).
